# Values joined by “and” are separate entries in the source; they are usually repeats but may differ in a detail not shown here. Equal entries are not always repeated. Records with an inconclusive call do not appear. Active and inactive are the calls of the source. The calls were made as follows, unless noted: active = hit-call score of the fitted dose curve at least 0.9, where 1 is the maximum; inconclusive = response in the unintended direction; inactive = score below 0.9.
# Legend:
# [1] = CCTE_Padilla_ZF_144hpf_TERATOSCORE: (Legacy) CCTE's 144 Hour Post-fertilization zebrafish Assay Teratoscore, Padilla Lab (AID 2283679; active = hit-call score of the fitted dose curve at least 0.9, where 1 is the maximum; inactive = score below 0.9;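 as to AC50: zebrafish embryos with chorions exposed by immersion from 6-8 hpf to 5 dpf with daily renewal; teratogenicity score from eye scoring of death hatching and malformations at 144 hpf; higher score means more developmental defects relative to DMSO baseline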)
# How it was run: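 Larvae scored by eye at 144 hpf for death, hatching and malformations after a day in clean Hanks'. Before that, daily-renewed exposure at 80 uM (0.4% DMSO, 26C) from roughly 6-8 hpf through 5 dpf, 4 embryos per chemical.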
# [2] = STM_H9_CystineISnorm_perc: Stemina devTOX quickPredict H9 human embryonic stem cell (hESC)-based Assay for Cystine (CYSS) Metabolite Biomarker, Normalized (AID 2283713; active = hit-call score of the fitted dose curve at least 0.9, where 1 is the maximum; inactive = score below 0.9)
# How it was run: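 H9 hESC, pluripotent; compound 72h, re-dosed q24h with medium change. Last-24h medium → 40% acetonitrile deproteinization → UPLC-HRMS. CYSS area / C13-CYSS standard, then % of 0.1% DMSO median.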
# [3] = Tanguay_ZF_120hpf_ActivityScore_legacy: (Legacy) Oregon State University Tanguay Lab 120 Hour Post-fertilization zebrafish Assay Score for Activity (AID 2283742);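 as to AC50: dechorionated Tropical 5D wild-type zebrafish embryos held singly per well; static exposure from 6 hpf until 120 hpf at 28 °C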
# How it was run: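 Embryos are staged, enzymatically dechorionated at 4 hpf, placed individually at 6 hpf, then held in test chemical (0.64% DMSO) at 28C until 120 hpf. Mortality and malformations are scored by brightfield, with non-mortality endpoints skipped for dead embryos.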
# [4] = STM_H9_OrnCyssISnorm_ratio: Stemina devTOX quickPredict H9 human embryonic stem cell (hESC)-based Assay for Ornithine (ORN):Cystine (CYSS) Ratio (AID 2283714)
# How it was run: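 Steps: H9 hESCs in pluripotent state dosed 72h, medium plus compound renewed every 24h; conditioned medium from the final 24h deproteinized in 40% acetonitrile; ORN and CYSS quantified by UPLC-HRMS with C13 spike-ins; ratio relative to vehicle.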
# [5] = CEETOX_H295R_MTT_cell_viability: Viability Assessment in the CeeTox HT-H295R MTT Assay (AID 2283718; active = hit-call score of the fitted dose curve at least 0.9, where 1 is the maximum; inactive = score below 0.9)
# How it was run: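 MTT reduction (0.5 mg/ml, 4 h at 37 C; absorbance at 570 and 650 nm) gave viability as background-corrected percent change versus controls. H295R cells had 48 h forskolin (10 uM) prestimulation, then 48 h chemical exposure at 0.1% DMSO.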
# [6] = ArunA_CellTiter_hNC: Viability Assessment in the ArunA Biomedical's Oris Neural Crest (hNC) Cell Migration Assay (AID 2283752)
# How it was run: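 Cell titer was measured with the CellTiter Aqueous One reagent after 72 h of chemical dosing. Cells were H9-derived embryonic neural crest stem cells seeded on Matrigel, 60,000 per well, and given 16 h at 37C beforehand.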
# [7] = ArunA_CellTiter_hNP: Viability Assessment in the ArunA Biomedical's Oris Neural Crest (hNC) Cell Migration Assay (AID 2283753)
# How it was run: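 H9-derived hNP1 neuroprogenitors, 60,000/well on Matrigel, cultured 16 h, then 72 h chemical exposure in test medium. Cell titer via CellTiter Aqueous One; positive-direction fit vs DMSO.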
# [8] = ArunA_Migration_hNP: ArunA Biomedical's Oris Neuroprogenitor (hNP) Cell Migration Assay (AID 2283754)
# How it was run: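 Human H9-derived hNP1 neuroprogenitors on Matrigel with LIF/bFGF, plated around seeding stoppers for 16 h at 37C; stoppers removed at start of 72 h chemical exposure. Calcein-AM staining, fluorescence 494/517 nm in detection zone; loss-of-signal vs DMSO; cytochalasin D control.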
# [9] = ArunA_Migration_hNC: ArunA Biomedical's Oris Neural Crest (hNC) Cell Migration Assay (AID 2283755)
# How it was run: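 Human H9-derived neural crest stem cells, 60,000/well on Matrigel, 16 h at 37C, then 72 h chemical exposure after seeding-stopper removal. Migration into detection zone read as calcein-AM fluorescence (ex494/em517), relative to DMSO.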
# [10] = ArunA_NOG_NucleusCount: ArunA Biomedical's Neurite Outgrowth (NOG) Assay for Nucleus Count (AID 2283756)
# How it was run: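 Human H9-derived differentiated neurons were exposed for 48 h right after seeding. Hoechst-stained nuclei gated by size and intensity were counted by automated high-content imaging as viable neurons. Loss of signal vs DMSO.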
# [11] = ArunA_NOG_NeuriteLength: ArunA Biomedical's Neurite Outgrowth (NOG) Assay for Neurite Length (AID 2283757)
# How it was run: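 Differentiated human H9-derived neurons were exposed for 48 h from seeding, then stained with Hoechst and βIII-tubulin. Automated high-content imaging gave total neurite length per valid neuron, counting processes >10 um. Loss of signal was scored versus DMSO.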
# [12] = ArunA_NOG_NeuritesPerNeuron: ArunA Biomedical's Neurite Outgrowth (NOG) Assay for Neurites Per Neuron (AID 2283758)
# How it was run: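 Differentiated human H9-derived neurons exposed to chemicals for 48 h from seeding, then stained with Hoechst and βIII-tubulin/DyLight 488. Automated imaging counted neurites (processes >10 um) per valid neuron; loss of signal versus DMSO scored.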
# [13] = target: Luciferin 4-monooxygenase (Photinus pyralis) (UniProt P08659); experiment: CCTE_Simmons_QuantiLum_inhib_2: CCTE's Firefly Luciferase Inhibition Assay, Simmons Lab (AID 2283767);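 also: potency for inhibitors that lower luciferase luminescence relative to DMSO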
# How it was run: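 Luminescence loss relative to DMSO vehicle defines inhibition; detection reagent containing 150 uM D-luciferin and 147 uM dATP (final, pH 7.8) is injected immediately before each read. Enzyme is preincubated with an 8-point titration (5 nM–87.5 uM final) for 30 min at 37C.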
# [14] = ArunA_NOG_BranchPointsPerNeurite: ArunA Biomedical's Neurite Outgrowth (NOG) Assay for Branch Points Per Neurite (AID 2283759)
# How it was run: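 Automated image analysis traced neurites (processes >10 um) from valid cell bodies after Hoechst and βIII-tubulin staining. hNN cells from H9 embryonic stem cells, 48 h exposure. Fitted bidirectionally against DMSO.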
# [15] = target: zebrafish Estrogen Receptor (ESR1), esr1 (gene 259252) (UniProt P57717); experiment: ATG_zfER1_XSP1: Attagene TRANS-FACTORIAL Multi-Species (XSP1) HepG2 Assay for zebrafish Estrogen Receptor (ESR1) (AID 2283772)
# How it was run: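 Trans-activation readout: transfected zebrafish ER-Gal4 drives a UAS reporter in human HepG2 liver cells. After 24 h compound exposure (medium containing 3 nM 6-alpha-fluorotestosterone), induced reporter transcripts were quantified by RT-PCR with capillary electrophoresis, relative to DMSO.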
# [16] = tested on: zebrafish Estrogen Receptor (ESR2B), gene 317733; experiment: ATG_zfER2b_XSP1: Attagene TRANS-FACTORIAL Multi-Species (XSP1) HepG2 Assay for zebrafish Estrogen Receptor (ESR2B) (AID 2283773)
# How it was run: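 Gain-of-signal endpoint relative to DMSO: reporter transcript levels quantified by RT-PCR and capillary electrophoresis after 24 h compound exposure of HepG2 cells expressing a zebrafish ER2b-Gal4 chimera.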
# Luciferin 4-monooxygenase (Photinus pyralis), sequence (P08659 whole entry, looked up): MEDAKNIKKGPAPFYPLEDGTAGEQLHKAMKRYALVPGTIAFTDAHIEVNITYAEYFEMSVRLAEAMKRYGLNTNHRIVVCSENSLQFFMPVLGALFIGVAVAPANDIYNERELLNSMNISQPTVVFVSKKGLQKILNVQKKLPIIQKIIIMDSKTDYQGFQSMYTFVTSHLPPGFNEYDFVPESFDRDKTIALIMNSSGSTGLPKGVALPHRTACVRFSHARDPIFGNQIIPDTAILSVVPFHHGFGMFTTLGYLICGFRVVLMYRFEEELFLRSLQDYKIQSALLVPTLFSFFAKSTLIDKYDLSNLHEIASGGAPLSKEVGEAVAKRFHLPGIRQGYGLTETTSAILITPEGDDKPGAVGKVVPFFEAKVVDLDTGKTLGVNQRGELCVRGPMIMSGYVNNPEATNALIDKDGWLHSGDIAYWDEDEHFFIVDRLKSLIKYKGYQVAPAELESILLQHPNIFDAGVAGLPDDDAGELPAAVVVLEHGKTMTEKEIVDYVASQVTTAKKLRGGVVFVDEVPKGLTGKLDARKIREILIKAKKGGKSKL
# zebrafish Estrogen Receptor (ESR1), esr1 (gene 259252), sequence (P57717 whole entry, looked up, the tested form may be a part): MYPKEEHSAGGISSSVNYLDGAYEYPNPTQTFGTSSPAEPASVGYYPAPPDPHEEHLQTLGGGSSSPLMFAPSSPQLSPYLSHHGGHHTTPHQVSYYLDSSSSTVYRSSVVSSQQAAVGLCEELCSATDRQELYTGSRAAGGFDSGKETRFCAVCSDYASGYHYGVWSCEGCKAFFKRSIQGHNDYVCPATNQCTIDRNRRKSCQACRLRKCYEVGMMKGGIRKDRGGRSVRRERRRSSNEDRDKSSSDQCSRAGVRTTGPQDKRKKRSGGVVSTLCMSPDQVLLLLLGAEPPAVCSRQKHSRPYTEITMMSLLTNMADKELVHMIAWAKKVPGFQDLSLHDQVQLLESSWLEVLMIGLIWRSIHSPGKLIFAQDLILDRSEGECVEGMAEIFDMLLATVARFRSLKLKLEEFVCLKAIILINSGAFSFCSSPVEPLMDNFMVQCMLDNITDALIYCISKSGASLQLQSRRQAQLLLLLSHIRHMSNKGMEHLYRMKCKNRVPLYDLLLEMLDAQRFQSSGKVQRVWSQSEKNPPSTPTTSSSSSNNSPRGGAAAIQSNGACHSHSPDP
smiles,measurement,setting,value
ClC1=C(Cl)[C@]2(Cl)[C@H]3[C@H]([C@@H]4C=C[C@H]3C4)[C@@]1(Cl)C2(Cl)Cl,AC50,[1],976 nM (active) and 4.66 µM (active)
same,outcome,[2],inactive
same,outcome,[3],inactive
Oc1ccc2ccc3cccc4ccc1c2c34,AC50,[1],15.2 µM (active)
same,outcome,[2],inactive
same,outcome,[4],inactive
same,outcome,[5],inactive
same,AC50,[3],47.4 µM (active)
same,AC50,[6],14.7 µM (active)
same,AC50,[7],25.8 µM (active)
same,AC50,[8],50 µM (active)
same,AC50,[9],13.9 µM (active)
same,outcome,[10],inactive
same,outcome,[11],inactive
same,outcome,[12],inactive
same,AC50,[13],48 µM (active)
COc1cc(C=O)cc2c1[C@H](COC(N)=O)[C@]1(OC(C)=O)ON2C[C@H]2[C@@H]1N2C(C)=O,outcome,[1],inactive
same,AC50,[2],0.0003 µM (active)
same,AC50,[4],0.000797 µM (active)
same,AC50,[3],23.4 µM (active)
Nc1ccc(Cl)cc1N,AC50,[1],15 µM (active)
same,outcome,[5],inactive
same,AC50,[3],44.8 µM (active)
same,AC50,[13],9.28 µM (active)
O=[N+]([O-])c1ccc(Oc2ccc(Cl)cc2Cl)cc1,AC50,[1],7.79 µM (active)
same,AC50,[2],29.8 µM (active)
same,AC50,[4],50 µM (active)
same,outcome,[3],inactive
Nc1ccc(N=Nc2ccccc2)cc1,AC50,[1],33.9 µM (active)
same,outcome,[5],inactive
same,outcome,[3],inactive
same,AC50,[13],3.16 µM (active)
Clc1ccc(Cl)c(Cl)c1,outcome,[1],inactive
same,outcome,[2],inactive
same,outcome,[3],inactive
same,outcome,[6],inactive
same,outcome,[8],inactive
same,outcome,[10],inactive
same,outcome,[12],inactive
same,outcome,[14],inactive
Clc1ccc(C(c2ccc(Cl)cc2)C(Cl)Cl)cc1,AC50,[1],20.3 µM (active)
same,outcome,[2],inactive
same,outcome,[4],inactive
same,outcome,[3],inactive
same,outcome,[15],inactive
same,AC50,[16],7.14 µM (active)
CCCCCCCCn1sccc1=O,AC50,[1],0.523 µM (active)
same,AC50,[2],11.5 µM (active)
same,AC50,[4],22.4 µM (active)
same,AC50,[3],3.42 µM (active)

# Reference: PubChem BioAssay (EPA / NIEHS)
